The values that follow come from ChEMBL document CHEMBL1961873, “Compounds: GSK PKIS; Assays: Nanosyn kinase panel” (2012).

Assay [1] addresses Platelet-derived growth factor receptor beta (Homo sapiens) (UniProt P09619). To be noted: at 1 µM.
Assay [2] has as its target Tyrosine-protein kinase FRK (Homo sapiens) (UniProt P42685). The note with it: at 0.1 µM.
Assay [3] has the same target. The note with it: at 1 µM.
For assay [4], the target named is Protein-tyrosine kinase 2-beta (Homo sapiens) (UniProt Q14289). The note with it: at 0.1 µM.
Chain of Protein-tyrosine kinase 2-beta (Homo sapiens) (Q14289 whole entry, looked up): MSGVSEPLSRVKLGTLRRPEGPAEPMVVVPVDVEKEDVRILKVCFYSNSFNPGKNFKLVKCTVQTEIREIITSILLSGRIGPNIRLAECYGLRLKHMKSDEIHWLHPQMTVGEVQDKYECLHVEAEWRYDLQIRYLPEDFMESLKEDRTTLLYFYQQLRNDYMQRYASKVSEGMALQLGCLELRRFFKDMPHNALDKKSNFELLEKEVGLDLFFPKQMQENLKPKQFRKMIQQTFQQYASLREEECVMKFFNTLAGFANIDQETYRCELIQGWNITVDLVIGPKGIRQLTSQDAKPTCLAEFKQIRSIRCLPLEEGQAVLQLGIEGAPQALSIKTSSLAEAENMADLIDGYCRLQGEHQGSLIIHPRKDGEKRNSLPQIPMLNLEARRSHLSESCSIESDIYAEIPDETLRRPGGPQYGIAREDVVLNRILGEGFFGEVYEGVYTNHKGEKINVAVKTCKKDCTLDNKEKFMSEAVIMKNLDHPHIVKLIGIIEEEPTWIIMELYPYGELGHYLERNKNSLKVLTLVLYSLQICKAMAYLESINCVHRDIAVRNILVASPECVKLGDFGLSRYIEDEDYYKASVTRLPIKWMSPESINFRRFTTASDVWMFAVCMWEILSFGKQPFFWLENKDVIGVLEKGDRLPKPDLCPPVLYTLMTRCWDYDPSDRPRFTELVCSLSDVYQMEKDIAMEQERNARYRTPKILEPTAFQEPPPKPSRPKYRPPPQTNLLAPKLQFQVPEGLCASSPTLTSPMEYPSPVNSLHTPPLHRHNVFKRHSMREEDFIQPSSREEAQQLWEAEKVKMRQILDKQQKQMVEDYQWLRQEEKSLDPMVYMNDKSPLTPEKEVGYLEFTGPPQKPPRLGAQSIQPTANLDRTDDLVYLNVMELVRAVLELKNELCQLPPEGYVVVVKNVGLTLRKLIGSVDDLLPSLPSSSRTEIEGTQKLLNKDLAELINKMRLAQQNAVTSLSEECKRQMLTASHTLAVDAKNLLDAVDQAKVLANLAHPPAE
The target is the same in assay [5]. The note with it: at 1 µM.
In assay [6] the target is Proto-oncogene tyrosine-protein kinase receptor Ret (Homo sapiens) (UniProt P07949). To be noted: at 0.1 µM.
Chain of Proto-oncogene tyrosine-protein kinase receptor Ret (Homo sapiens) (P07949 whole entry): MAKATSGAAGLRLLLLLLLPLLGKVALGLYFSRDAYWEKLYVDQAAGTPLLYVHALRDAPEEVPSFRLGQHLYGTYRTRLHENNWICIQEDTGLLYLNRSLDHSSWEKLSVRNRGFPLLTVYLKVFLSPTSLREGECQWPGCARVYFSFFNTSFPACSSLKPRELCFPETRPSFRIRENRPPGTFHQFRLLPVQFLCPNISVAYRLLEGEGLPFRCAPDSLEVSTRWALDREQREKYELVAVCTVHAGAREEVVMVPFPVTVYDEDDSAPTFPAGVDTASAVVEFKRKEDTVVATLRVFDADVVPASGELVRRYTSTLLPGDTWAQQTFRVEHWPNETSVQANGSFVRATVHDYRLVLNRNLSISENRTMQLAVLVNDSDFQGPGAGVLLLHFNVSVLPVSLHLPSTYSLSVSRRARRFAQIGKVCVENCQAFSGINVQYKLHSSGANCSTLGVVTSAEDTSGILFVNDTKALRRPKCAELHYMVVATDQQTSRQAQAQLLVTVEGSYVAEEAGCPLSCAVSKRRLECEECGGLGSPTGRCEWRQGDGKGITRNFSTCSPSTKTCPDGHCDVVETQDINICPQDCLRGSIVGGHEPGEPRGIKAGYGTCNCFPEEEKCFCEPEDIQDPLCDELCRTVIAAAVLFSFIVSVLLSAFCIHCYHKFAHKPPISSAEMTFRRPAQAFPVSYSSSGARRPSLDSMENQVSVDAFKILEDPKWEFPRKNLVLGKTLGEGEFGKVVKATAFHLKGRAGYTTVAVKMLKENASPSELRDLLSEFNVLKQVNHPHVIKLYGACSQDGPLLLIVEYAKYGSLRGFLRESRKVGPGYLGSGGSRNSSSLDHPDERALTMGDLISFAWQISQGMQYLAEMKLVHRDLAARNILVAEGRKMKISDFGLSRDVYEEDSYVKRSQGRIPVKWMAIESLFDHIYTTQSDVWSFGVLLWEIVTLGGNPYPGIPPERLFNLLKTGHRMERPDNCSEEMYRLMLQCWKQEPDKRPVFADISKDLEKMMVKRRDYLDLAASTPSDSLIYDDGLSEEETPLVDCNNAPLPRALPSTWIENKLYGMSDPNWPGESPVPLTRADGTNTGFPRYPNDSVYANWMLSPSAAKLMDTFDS
Assay [7] shares this target. To be noted: at 1 µM.
Assay [8] concerns Proto-oncogene tyrosine-protein kinase receptor Ret (Homo sapiens), P07949 [V804L]. The note with it: at 0.1 µM.
Chain of Proto-oncogene tyrosine-protein kinase receptor Ret (Homo sapiens), P07949 [V804L] (P07949 whole entry V804L): as the sequence (P07949 whole entry) above, with V804L counted along it
Assay [9] shares this test system. To be noted: at 1 µM.
In assay [10] the test system is Proto-oncogene tyrosine-protein kinase receptor Ret (Homo sapiens), P07949 [Y791F]. To be noted: at 0.1 µM.
Chain of Proto-oncogene tyrosine-protein kinase receptor Ret (Homo sapiens), P07949 [Y791F] (P07949 whole entry Y791F): as the sequence (P07949 whole entry) above, with Y791F counted along it
Assay [11] has the same test system. To be noted: at 1 µM.
The target in assay [12] is Macrophage-stimulating protein receptor (Homo sapiens) (UniProt Q04912). To be noted: at 0.1 µM.
For assay [13] the target is unchanged. The note with it: at 1 µM.
In assay [14] the target is Proto-oncogene tyrosine-protein kinase ROS (Homo sapiens) (UniProt P08922). To be noted: at 0.1 µM.
Assay [15] has the same target. To be noted: at 1 µM.
The target in assay [16] is Proto-oncogene tyrosine-protein kinase Src (Homo sapiens) (UniProt P12931). To be noted: at 0.1 µM.
Chain of Proto-oncogene tyrosine-protein kinase Src (Homo sapiens) (P12931 2-536 limits assumed): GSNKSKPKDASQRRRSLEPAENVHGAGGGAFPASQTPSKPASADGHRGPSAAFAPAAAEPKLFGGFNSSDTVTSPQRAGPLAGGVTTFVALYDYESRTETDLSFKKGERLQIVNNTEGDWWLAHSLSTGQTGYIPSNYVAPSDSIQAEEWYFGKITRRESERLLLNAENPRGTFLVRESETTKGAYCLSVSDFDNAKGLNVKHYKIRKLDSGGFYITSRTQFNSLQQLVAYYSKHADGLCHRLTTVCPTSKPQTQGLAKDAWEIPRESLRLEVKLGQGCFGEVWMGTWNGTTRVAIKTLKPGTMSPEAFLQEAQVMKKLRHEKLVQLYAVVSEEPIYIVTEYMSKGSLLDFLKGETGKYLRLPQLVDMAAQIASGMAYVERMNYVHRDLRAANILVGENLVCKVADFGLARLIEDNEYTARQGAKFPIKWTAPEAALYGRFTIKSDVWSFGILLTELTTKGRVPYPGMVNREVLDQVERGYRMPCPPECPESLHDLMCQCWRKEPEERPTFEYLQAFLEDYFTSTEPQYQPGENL
Assay [17] has the same target. To be noted: at 1 µM.
For assay [18], the target named is Tyrosine-protein kinase Srms (Homo sapiens) (UniProt Q9H3Y6). To be noted: at 0.1 µM.
Chain of Tyrosine-protein kinase Srms (Homo sapiens) (Q9H3Y6 whole entry): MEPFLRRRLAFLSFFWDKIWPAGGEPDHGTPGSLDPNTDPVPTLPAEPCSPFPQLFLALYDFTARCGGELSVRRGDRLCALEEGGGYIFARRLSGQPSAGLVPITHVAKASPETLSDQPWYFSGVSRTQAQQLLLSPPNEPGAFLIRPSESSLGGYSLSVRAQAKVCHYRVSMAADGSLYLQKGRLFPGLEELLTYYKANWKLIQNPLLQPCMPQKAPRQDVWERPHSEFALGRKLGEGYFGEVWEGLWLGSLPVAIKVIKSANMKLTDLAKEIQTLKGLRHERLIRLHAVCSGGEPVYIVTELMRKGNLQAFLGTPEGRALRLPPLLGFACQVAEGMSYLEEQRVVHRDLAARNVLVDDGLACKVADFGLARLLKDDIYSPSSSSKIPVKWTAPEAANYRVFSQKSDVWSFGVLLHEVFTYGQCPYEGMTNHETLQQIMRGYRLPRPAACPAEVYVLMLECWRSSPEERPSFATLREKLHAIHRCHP
Assay [19] has the same target. To be noted: at 1 µM.
Assay [20] deals with Tyrosine-protein kinase SYK (Homo sapiens) (UniProt P43405). To be noted: at 0.1 µM.

Chain of Platelet-derived growth factor receptor beta (Homo sapiens) (P09619 whole entry): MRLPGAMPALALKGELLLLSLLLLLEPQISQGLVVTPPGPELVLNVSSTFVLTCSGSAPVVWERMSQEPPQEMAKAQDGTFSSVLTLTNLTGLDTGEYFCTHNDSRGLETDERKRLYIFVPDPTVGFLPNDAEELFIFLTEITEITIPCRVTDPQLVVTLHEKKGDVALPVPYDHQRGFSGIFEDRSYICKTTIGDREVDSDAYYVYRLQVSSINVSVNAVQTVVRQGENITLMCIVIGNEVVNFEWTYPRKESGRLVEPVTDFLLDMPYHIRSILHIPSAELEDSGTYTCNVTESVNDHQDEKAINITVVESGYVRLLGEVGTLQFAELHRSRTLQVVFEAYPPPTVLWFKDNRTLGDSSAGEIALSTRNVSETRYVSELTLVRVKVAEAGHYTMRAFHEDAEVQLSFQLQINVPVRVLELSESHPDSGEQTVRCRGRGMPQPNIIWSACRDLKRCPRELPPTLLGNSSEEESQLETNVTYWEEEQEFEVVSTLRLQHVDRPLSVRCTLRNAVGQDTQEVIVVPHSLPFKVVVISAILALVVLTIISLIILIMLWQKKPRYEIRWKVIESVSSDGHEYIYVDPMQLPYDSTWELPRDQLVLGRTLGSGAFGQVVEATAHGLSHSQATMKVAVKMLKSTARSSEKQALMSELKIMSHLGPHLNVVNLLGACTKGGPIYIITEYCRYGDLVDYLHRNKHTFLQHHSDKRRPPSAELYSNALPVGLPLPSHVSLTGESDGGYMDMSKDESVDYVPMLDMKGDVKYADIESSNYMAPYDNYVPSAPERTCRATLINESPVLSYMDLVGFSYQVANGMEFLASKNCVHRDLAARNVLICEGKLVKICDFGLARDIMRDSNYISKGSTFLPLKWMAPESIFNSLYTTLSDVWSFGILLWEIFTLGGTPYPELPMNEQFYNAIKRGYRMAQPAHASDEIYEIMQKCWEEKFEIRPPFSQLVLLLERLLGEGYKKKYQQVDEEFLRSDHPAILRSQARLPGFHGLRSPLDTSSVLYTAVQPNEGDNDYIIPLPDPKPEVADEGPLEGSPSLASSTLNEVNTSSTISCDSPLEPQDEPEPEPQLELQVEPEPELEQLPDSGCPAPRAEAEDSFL
Chain of Tyrosine-protein kinase FRK (Homo sapiens) (P42685 whole entry): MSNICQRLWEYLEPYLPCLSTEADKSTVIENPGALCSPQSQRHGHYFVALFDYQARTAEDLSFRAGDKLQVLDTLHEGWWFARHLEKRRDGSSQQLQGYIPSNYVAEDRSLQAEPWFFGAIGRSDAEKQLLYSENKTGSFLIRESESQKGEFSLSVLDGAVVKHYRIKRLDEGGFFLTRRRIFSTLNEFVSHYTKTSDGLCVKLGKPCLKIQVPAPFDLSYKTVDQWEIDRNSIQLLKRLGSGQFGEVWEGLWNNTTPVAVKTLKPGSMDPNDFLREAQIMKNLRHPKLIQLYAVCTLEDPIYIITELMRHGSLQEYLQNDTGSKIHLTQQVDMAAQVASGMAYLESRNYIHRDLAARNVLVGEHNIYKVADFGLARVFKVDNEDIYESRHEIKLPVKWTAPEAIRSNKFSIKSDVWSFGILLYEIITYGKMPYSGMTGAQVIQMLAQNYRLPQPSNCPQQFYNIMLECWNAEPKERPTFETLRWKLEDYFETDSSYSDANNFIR

`CN(C)c1cc2c(Nc3ccc4c(cnn4Cc4ccccc4)c3)ncnc2cn1`: the inhibition (in general, the drop in the measured response relative to a control, in per cent) in assay [1] turned out to be 7.75%; in [2], 1.92%; in assay [3], 2.5%; in assay [4] it was 4.48%; in assay [5], 5.1%; in assay [6] it was 1.87%. The inhibition was 13.6% in assay [7]; 3.56% in [8]; 0.35% in assay [9]; 5.78% in [10]; 34.4% in [11]; 1.53% in [12]. The inhibition in [13] is 0.62%; in assay [14], 2.34%; in assay [15], 2.03%; in [16], 3.91%; in assay [17], 13.1%; in assay [18], -0.2%. In addition, the inhibition in [19] was 1.29%; in [20], 0.89%.
Take `CCCN1CCCC(c2ccc(Nc3nc(Nc4cc(F)ccc4C(N)=O)c4cc[nH]c4n3)c(OC)c2)C1` (stereo not drawn): the inhibition in assay [1] was determined as 32.2%; in [2], 7.2%; in assay [3] it was 20.5%; in [4], 96%; in assay [5] it was 97.7%; in [6] it was 8.63%. In addition, the inhibition in [7] was found to be 20.9%; in assay [8], 10.1%; in assay [9] it was 41.6%; in assay [10] it was 8.67%; in [11] it was 23.6%; in assay [12], 0.58%. The inhibition in assay [13] was 13.1%; in [14], 63.8%; in [15] it was 81.2%; in assay [16] it was -0.17%; in assay [17] it was 14.6%; in assay [18], 1.99%. Moreover, in [19], the inhibition came out at 22.1%.
Turning to `Cc1ccc(C(=O)NC2CC2)cc1-c1ccc2[nH]ncc2c1`, the inhibition in assay [1] is 6.94%; in [2], -2.56%; in assay [3] it was -4.36%; in assay [4] it was -4.62%; in [5], -8.03%; in [6], -2.17%. Moreover, the inhibition is -0.48% in assay [7]; -1.65% in [8]; 0.72% in assay [9]; -3.09% in [10]; -0.71% in [11]; -3.31% in assay [12]. Moreover, the inhibition in [13] is -6.03%; in assay [14] it was 0.92%; in [15] it was 1.49%; in [16], -6.61%; in assay [17] it was -7.08%; in [18] it was -1.77%. The inhibition in [19] is 0.94%; in assay [20], -1.71%.
With `COc1cc(/C=N/Nc2ncnc3c2cnn3C(C)C)ccc1O`, the inhibition was 45.1% in [1]; 2.61% in [2]; 1.87% in assay [3]; 8.31% in assay [4]; 21.9% in assay [5]; 61.1% in [6]. Also, the inhibition in assay [7] was found to be 85.4%; in [8], 14.1%; in [9] it was 53.9%; in [10] it was 54%; in assay [11], 78.1%; in assay [12], 8.98%. The inhibition in assay [13] was found to be 17.9%; in assay [14], 11.9%; in assay [15] it was 37.5%; in assay [16], 20.8%; in assay [17], 72.7%; in assay [18], 1.16%. The results for the inhibition in assay [19] and in assay [20] were 4.98% and -1.05%, respectively.
In the case of `NC(=O)c1sc(-n2cnc3ccccc32)cc1OCc1ccccc1Br`, the inhibition in [1] amounted to 14.4%; in [2], 2.57%; in [3], 3.29%; in assay [4], 7.34%; in assay [5], 6.52%; in [6], 9.37%. The inhibition came to 12.7% in assay [7]; 3.43% in assay [8]; 5.79% in assay [9]; 5.9% in [10]; 15.3% in [11]; 9.12% in [12]. The inhibition is 9.57% in assay [13]; 7.48% in [14]; 10.1% in [15]; 7.25% in [16]; 12.9% in [17]; -2.72% in assay [18]. Also, the values for the inhibition in assay [19] and in assay [20] were -2.44% and 0.26%, respectively.
Regarding `COc1cccc(-n2nc(C)c3c(N/N=C(\C)c4ccncc4)ncnc32)c1`, the inhibition was 5.79% in assay [1]; 0.1% in assay [2]; -0.17% in [3]; 1.44% in assay [4]; 8.6% in assay [5]; -0.76% in [6]. For the same molecule, the inhibition was 0.88% in assay [7]; 1.04% in [8]; 1.23% in assay [9]; 2.73% in assay [10]; 5.78% in [11]; -3.77% in [12]. The inhibition in assay [13] was -0.1%; in assay [14], 2.71%; in assay [15], 4.49%; in [16] it was 2.45%; in assay [17] it was 3.26%; in assay [18], 0.84%. For the same molecule, the inhibition in [19] amounted to 2.72%; in assay [20] it was 1.37%.
`N#Cc1cccc(Nc2nccc(-c3cnn4ncccc34)n2)c1`: the inhibition in [1] stood at 65.1%; in [2], 5.2%; in [3], 16%; in assay [4], 21.6%; in [5], 71%; in assay [6], 8.71%. Further, the inhibition in assay [7] was 37.4%; in assay [8], 6.87%; in [9], 43.8%; in [10], 7.91%; in assay [11] it was 37.3%; in assay [12] it was -3.06%. The inhibition in [13] is 15.6%; in [14], 32.1%; in [15], 74.2%; in assay [16] it was 14.3%; in assay [17], 66%; in assay [18] it was 1.1%. In addition, the inhibition in [19] is 14.7%.
For `O=C1Nc2ccccc2/C1=C/Nc1ccc2[nH]c(=O)[nH]c2c1`, the inhibition in assay [1] came to 56.7%; in assay [2], 6.33%; in assay [3], 8.07%; in [4], 20.6%; in [5], 46.4%; in assay [6], 23.7%. Besides, the inhibition in [7] amounted to 61.3%; in [8] it was 32.4%; in assay [9], 75.4%; in assay [10], 25.8%; in assay [11], 67%; in assay [12], 5.9%. The inhibition in [13] is 10.9%; in assay [14], 3.89%; in assay [15] it was 11.8%; in [16], 5.5%; in [17], 31%; in assay [18] it was -2.08%. In addition, the inhibition was found to be 3.2% in [19] and 3.76% in [20].
`CS(=O)(=O)CCNCc1nc(-c2ccc3ncnc(Nc4ccc(OCc5cccc(C(F)(F)F)c5)cc4)c3c2)cs1`: the inhibition was 10.1% in [1]; 1.71% in assay [2]; 0.38% in assay [3]; -1.25% in [4]; 2.41% in assay [5]; 5.26% in assay [6]. Besides, the inhibition in assay [7] stood at 4.11%; in [8] it was 2.89%; in assay [9] it was 5.13%; in assay [10] it was 7.97%; in assay [11], 5.88%; in assay [12] it was 4.48%. The inhibition is 2.59% in [13]; 4.03% in [14]; 4.18% in [15]; 6.29% in assay [16]; 7.64% in assay [17]; -0.76% in assay [18]. Also, the inhibition in assay [19] was -3.56%; in assay [20] it was 0.35%.
Consider `Nc1nccc(-c2c(-c3ccc(F)cc3)ncn2CCCN2CCOCC2)n1`, for which the inhibition in [1] was 11.8%; in assay [2], 1.5%; in assay [3] it was 1.08%; in assay [4], 9.24%; in [5], 8.65%; in assay [6], 4.75%. The inhibition was 5.26% in assay [7]; 1.67% in [8]; 4.72% in [9]; 2.28% in assay [10]; 24.9% in assay [11]; -1.76% in assay [12]. The inhibition in assay [13] is 2.17%; in assay [14] it was 5.06%; in assay [15], 5.81%; in assay [16], -0.33%; in assay [17], 8.77%; in assay [18] it was -1.41%. Further, the inhibition was 1.12% in assay [19] and -6.28% in assay [20].
With `O=C(Nc1ccc(Oc2ccc3[nH]c(NC(=O)c4ccco4)nc3c2)cc1)Nc1cc(C(F)(F)F)ccc1F`, the inhibition is 58.3% in [1]; 0.19% in assay [2]; 2.9% in assay [3]; 0.95% in assay [4]; 12.9% in [5]; 77.7% in [6]. In addition, the inhibition in assay [7] is 84.2%; in assay [8], 45.6%; in assay [9] it was 75.7%; in [10], 50.9%; in assay [11], 82.3%; in [12] it was -2.7%. Also, the inhibition stood at 17.2% in [13]; 0.05% in assay [14]; 11.1% in assay [15]; 7.67% in [16]; 37% in assay [17]; 3.74% in assay [18]. Moreover, the inhibition was -0.11% in [19] and 1.01% in [20].
`Cc1ccc(O)cc1Nc1ccnc2ccc(S(C)(=O)=O)cc12`: the inhibition in [1] was found to be 84.2%; in assay [2], 89%; in assay [3], 95.7%; in assay [4], 15.7%; in assay [5] it was 41.3%; in [6] it was 81.8%. Also, the inhibition in [7] came to 88.4%; in [8], 7.62%; in [9], 26.6%; in [10], 81.3%; in assay [11] it was 89.5%; in assay [12] it was 5.15%. In addition, the inhibition in assay [13] was determined as 6.07%; in [14], 5.41%; in [15], 8.68%; in assay [16], 92.2%; in assay [17] it was 95.1%; in assay [18], 27.4%. Besides, the figures for the inhibition in assay [19] and in [20] were 69% and -7.79%, respectively.
On to `CN(C)CCCn1c(-c2nonc2N)nc2cnccc21`, for which the inhibition amounted to 11.6% in assay [1]; 2.2% in assay [2]; 1.55% in assay [3]; 9.44% in assay [4]; 4.55% in assay [5]; 7.25% in [6]. The inhibition in assay [7] is 8.04%; in assay [8] it was 1.93%; in assay [9], 2.02%; in assay [10], 2.47%; in assay [11], 8.31%; in [12], 1.31%. For the same molecule, the inhibition in assay [13] was 3.53%; in [14] it was 5.53%; in assay [15] it was 4.62%; in assay [16] it was 2.96%; in assay [17], 6.8%; in assay [18], -0.98%. Besides, the inhibition in [19] is -4.16%; in [20], -4.3%.
On to `c1ccc(Nc2ncc(-c3ccccc3)o2)cc1`, for which the inhibition in assay [1] was 36%; in [2], 3.95%; in [3] it was 4.95%; in [4], 10.4%; in assay [5] it was 14.3%; in assay [6], 6.9%. The inhibition in assay [7] turned out to be 9.61%; in assay [8], 2.13%; in assay [9] it was 6.39%; in assay [10], 5.1%; in assay [11] it was 11.5%; in assay [12] it was 8.13%. The inhibition in assay [13] was determined as 9.16%; in assay [14] it was 7.47%; in assay [15] it was 5.92%; in [16] it was 9.27%; in assay [17], 14.3%; in [18], 0.17%. For the same molecule, the inhibition in [19] was 2.19%; in [20], 1.8%.
